Source: PubChem (National Center for Advancing Translational Sciences (NCATS))
The list is not random: actives were taken first. Their share in the collection is about 19%.
HT1080NT lethal – kills 2HG-producing HT-1080-NT fibrosarcoma cells | Potency, µM (doses to about 46.1 µM), actives largely listed as cytotoxic | 360,000 compounds, 1.6% hits | HT-1080-NT fibrosarcoma viability, CellTiter-Glo ATP luminescence, 48 h | AID 686970;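 note: NT is the 2HG producing partner of a matched IDH1 knockdown line; nearly all actives have a fitted effect of over 55% in size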
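A 48-hour cytotoxicity screen used HT-1080-NT cells plated 2 hours before compound delivery. ATP-based CellTiter-Glo luminescence measured viability, normalized to DMSO and no-cell controls.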
TDP1 cell CPT – DT40-hTDP1 cell growth loss with CPT. 420,000 compounds, 12% hits. Potency, µM (highest dose often 46.2 µM), most hits filed as inhibitors. chicken DT40 Tdp1-/-;hTDP1 cells + 20 nM CPT, ATP luminescence, 48 h. AID 686979; note: nearly all actives have a fitted effect of over 55% in size
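Chicken DT40 Tdp1-/- cells complemented with human TDP1, 400 cells/well, exposed to compounds plus 20 nM camptothecin for at least 48 h at 37 C; viability read as ATP content by CellTiter-Glo luminescence.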
HT1080 IDH1KD tx – kills HT-1080 cells with IDH1 knockdown. HT-1080 IDH1 knockdown viability, ATP luminescence, 48 h. Potency, µM (doses to about 46.1 µM), actives largely listed as cytotoxic. 360,000 compounds, 2% hits
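Using the IDH1-knockdown HT-1080 line run in the same batch and compound series as the NT line, viability after 48 h at 37 °C was determined by CellTiter-Glo luminescence and expressed as % activity.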
IL1B secr inh – inflammasome signaling inhibition, IL-1 beta readout; 360,000 compounds, 4.7% hits; THP-1 LPS/ATP IL-1B secretion, AlphaLISA, 16 h; active compounds read low; AID 743279; activity change, % at 57.5 µM; in the data active = activity change below about -50%; inconclusive = mostly about -30% to -49%
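THP-1 cells pretreated 1 hr with compounds (up to 57.5 uM final), then stimulated with LPS (250 ng/mL final) plus ATP (1.25 mM final); secreted IL-1B measured by AlphaLISA after 16 hr, decreased signal indicating inhibition.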
DT40 TDP1 no CPT – qHTS for Inhibitors of human tyrosyl-DNA phosphodiesterase 1 (TDP1): qHTS in cells in absence of CPT; DT40 Tdp1-/- hTDP1 cells, no CPT, ATP luminescence, 48 h; Potency, µM (titrated, usually from 46.2 µM), usual class: inhibitors; 420,000 compounds, 15% hits; AID 686978, 2013; note: nearly all actives have a fitted effect of over 55% in size
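Chicken DT40 Tdp1-/- cells complemented with human TDP1, screened without camptothecin (DMSO vehicle only), 400 cells/well. Compounds pin-transferred, cells incubated at 37 °C for at least 48 hr. Growth read as ATP-dependent luminescence (CellTiter-Glo, 30 min at RT).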
A number is an active result; i = inactive; ? = inconclusive; nt = not tested or not shown. Unless noted, calls come from the whole dose curve; as a rule, active = well fitted curve in the direction sought with a large enough effect; inconclusive = small, poorly fitted or top-dose-only effect, or another doubt; inactive = no such curve, though single readings can be large; an effect the other way counts as inactive or inconclusive.

SMILES	HT1080NT lethal	TDP1 cell CPT	HT1080 IDH1KD tx	IL1B secr inh	DT40 TDP1 no CPT
CCc1ccc(CNC(=O)C2CC(=O)N(C3CCCC3)C2)cc1 (configuration not stated)	i	i	i	i	i
O=S(=O)(c1ccc(N2CC=C(c3ccccc3)CC2)nc1)N1CCCC1	?	16.4µM	?	-92.6	18.4µM
Cn1c(=O)n(C)c2cc([N+](=O)[O-])c(N3CCN(S(C)(=O)=O)CC3)cc21	i	i	i	i	i
COc1ccc(-c2cc(-c3ccccc3)nc(N)n2)c(O)c1	i	?	?	?	?
Cc1nc2cc(-c3ccccc3)nn2c(C)c1CCC(=O)N1CCN(c2ccccc2)CC1	i	i	i	i	?
Cc1ccc(-n2c(SCC(=O)N/N=C/c3c(C)nn(-c4ccccc4)c3C)nc3ccccc3c2=O)cc1	i	20.6µM	i	i	?
COc1ccc(C2Nc3ccccc3C(=O)N2Cc2ccccc2)cc1COc1ccccn1 (configuration not stated)	i	?	i	i	i
Cc1nn(-c2ccccc2)c(C)c1/C=N/NC(=O)CSc1nc2ccccc2c(=O)n1-c1ccc(Br)cc1	20.6µM	?	13µM	i	?
O=C(NCCc1nnc2n1CCN(Cc1c(F)cccc1F)CC2)c1ccco1	nt	i	nt	nt	i
CCCCCC(=O)NNC(=S)NC(=O)c1cccc([N+](=O)[O-])c1	i	14.6µM	i	i	13µM
CCN1C(C(=O)c2ccccc2)=C(OC(=O)c2ccc(Cl)cc2)c2ccccc2S1(=O)=O	nt	?	nt	nt	23.1µM
CC[C@H](C)[C@H]1O[C@]2(CC[C@@H]1C)C[C@@H]1C[C@@H](CC=C(C)[C@@H](O[C@H]3C[C@H](OC)[C@@H](O[C@H]4C[C@H](OC)[C@@H](O)[C@H](C)O4)[C@H](C)O3)[C@@H](C)C=CC=C3CO[C@@H]4[C@H](O)C(C)=C[C@@H](C(=O)O1)[C@]34O)O2	2.9µM	3.7µM	4.1µM	i	3.7µM
Cc1ccc(C2CC(=O)n3nc(-c4ccc(Cl)cc4)nc3S2)cc1 (configuration not stated)	nt	i	nt	nt	i
Cc1ccc2c(c1)-c1c(c(C(=O)N3CCN(c4cc(Cl)ccc4C)CC3)nn1C)CS2	nt	?	nt	nt	18µM
O=C(c1cc(COc2ccc(F)c(F)c2)on1)N1CCN(C2CCCCC2)C(=O)C1	i	?	i	i	23µM
Cn1c(SCC(=O)NC(c2ccccc2)c2ccccc2)nnc1-c1cccs1	i	?	i	i	?
Cc1cccc(Cn2c(C)c(C)c3cc(C(=O)NCc4ccco4)ccc32)c1	nt	16µM	nt	nt	23µM
O=C1NC(=O)[C@H]2[C@@H]1[C@@H]1C=C[C@H]2C1	nt	i	nt	nt	i
COc1ccccc1N1CCN(C(=O)c2cc3ccccc3[nH]2)CC1	i	?	i	i	?
CCC(C)[C@H]1O[C@]2(C=C[C@@H]1C)C[C@@H]1C[C@@H](C/C=C(\C)[C@@H](O[C@H]3C[C@H](OC)[C@@H](O[C@H]4C[C@H](OC)[C@H](NC(C)=O)[C@H](C)O4)[C@H](C)O3)[C@@H](C)/C=C/C=C3\CO[C@@H]4[C@H](O)C(C)=C[C@@H](C(=O)O1)[C@]34O)O2 (some centres not stated)	nt	4.2µM	nt	nt	2.7µM
COc1ccc(NC(=O)Nc2ccc3c(c2)CCC3)cc1	i	i	i	i	i
CN1CC=C2C(C#N)=C(N)C(C#N)(C#N)[C@H](c3cccs3)[C@H]2C1	i	?	i	i	14.6µM
COCCCNC(=S)NNC(=O)C1CC1c1ccc(C(C)(C)C)cc1 (configuration not stated)	i	11.6µM	i	i	8.2µM
O=C(Cc1ccccc1F)Nc1cc(S(=O)(=O)N2CCCCC2)ccc1N1CCOCC1	i	20.6µM	i	i	16.4µM
CCOC(=O)c1sc(NNC(=O)c2ccc(C)cc2)nc1C	i	i	i	i	?
SMILES	HT1080NT lethal	TDP1 cell CPT	HT1080 IDH1KD tx	IL1B secr inh	DT40 TDP1 no CPT
Cc1ccccc1OCc1ccc(C(=O)N2CC(C)OC(C)C2)o1 (configuration not stated)	i	?	?	i	?
Cc1cc2cc(CN(CCN(C)C)C(=S)NCc3ccco3)c(=O)[nH]c2cc1C	?	?	?	-80	13µM
Brc1cccc(-c2nnc(SCc3nc4ccccc4[nH]3)o2)c1	i	?	i	-56	?
Cc1cc(C)cc(C(=O)NCCCN2CCOCC2)c1	i	i	?	i	i
CCc1ccc(NC(=O)COCc2cc(-c3ccc(F)cc3)on2)cc1	nt	i	nt	nt	i
COCOCCn1cc(CN2CCS(=O)(=O)N(Cc3ccc(-c4ccc(C)cc4)cc3)C(C(C)C)C2=O)nn1 (configuration not stated)	i	?	i	i	?
CCOc1ccc(S(=O)(=O)N(CC(=O)NCc2cccnc2)c2ccc(F)cc2)cc1	i	?	i	i	18µM
COc1ccc(C(O)c2cnc(C)n2Cc2ccccc2)cc1 (configuration not stated)	i	?	i	i	18µM
COc1ccc(CCN(C)C(=O)c2cc(S(=O)(=O)N3CCCCC3)ccc2Cl)cc1OC	i	?	i	i	23µM
CCCCCNS(=O)(=O)c1cc2c3c(c1)CCC(=O)N3CCC2	i	?	i	i	i
COc1ccc(NC(=O)CN(Cc2ccccc2)S(=O)(=O)c2ccc(C)cc2)cc1Cl	nt	18µM	nt	nt	?
CCCCNC(=O)C1(C)CCN1C(=O)c1cc(-c2ccccc2)cs1 (configuration not stated)	i	?	i	i	?
CCOC(=O)c1cc(Cl)c2c(ccc3ccccc32)n1	i	i	i	i	i
Cc1c(C(=O)NCCSCc2ccc(Cl)cc2Cl)cccc1[N+](=O)[O-]	?	?	?	-58	?
O=C(CSc1ncc2c(n1)-c1ccccc1N(Cc1ccc(F)cc1)S2(=O)=O)NCc1ccccc1	nt	i	nt	nt	i
N#Cc1cccc(C#N)c1Oc1ccc(S(=O)(=O)Nc2ccc(Cl)cc2)cc1	i	i	i	i	16.4µM
COC(=O)N1CCC2(CCCN(C(=O)Nc3ccccc3)C2)CC1	nt	i	nt	nt	i
CCc1ccc(OC)c(S(=O)(=O)Nc2ccc(Cc3ccncc3)cc2)c1	?	7.3µM	?	-76	8.2µM
Nc1ccccc1-n1c(=O)n(Cc2ccccc2F)c(=O)c2[nH]cnc21	i	?	i	i	21µM
CCC(Oc1ccccc1)C(=O)Nc1ccccc1N1CCCC1 (configuration not stated)	i	?	i	i	?
O=C(NC1CCCCCC1)c1c(O)nc2sccn2c1=O	i	16µM	?	i	15µM
CC(OC(=O)c1ccc(S(=O)(=O)N2CCCCC2)cc1)C(=O)NC1CCCCC1C (configuration not stated)	i	i	i	i	i
CCOc1ccc(-n2cc(-c3ccccc3)c3c(NCCc4ccccc4)ncnc32)cc1	nt	?	nt	nt	23µM
COc1cc(/C=C2/C(=O)NN(c3cccc(C)c3)C2=O)ccc1OC(=O)c1ccco1	?	?	?	-69	?
COc1ccccc1NC(=O)NC1(C(=O)N2CCC(C)CC2)CCCCC1	i	i	i	i	i
Cc1ccc(S(=O)(=O)N2CCC(=O)N(C(COCc3cccc(Cl)c3)C(C)C)CC2)cc1 (configuration not stated)	i	?	i	i	21µM
